# This is a sample that favours compounds with a hit; in the whole collection about 2.4% have one here.
# D2 PAM-1 = positively modulates the human D2 dopamine receptor allosterically; AID 485347; potentiation, % at 10 µM; 340,000 tested, 0.34% active; HEK293 T-REx D2, calcium flux, EC20 dopamine potentiation; P14416;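 active = potentiation over 3 SD above the plate norm, cut at about 30% in these data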; note: 0% is about no effect
# Target sequence (P14416 whole entry, looked up): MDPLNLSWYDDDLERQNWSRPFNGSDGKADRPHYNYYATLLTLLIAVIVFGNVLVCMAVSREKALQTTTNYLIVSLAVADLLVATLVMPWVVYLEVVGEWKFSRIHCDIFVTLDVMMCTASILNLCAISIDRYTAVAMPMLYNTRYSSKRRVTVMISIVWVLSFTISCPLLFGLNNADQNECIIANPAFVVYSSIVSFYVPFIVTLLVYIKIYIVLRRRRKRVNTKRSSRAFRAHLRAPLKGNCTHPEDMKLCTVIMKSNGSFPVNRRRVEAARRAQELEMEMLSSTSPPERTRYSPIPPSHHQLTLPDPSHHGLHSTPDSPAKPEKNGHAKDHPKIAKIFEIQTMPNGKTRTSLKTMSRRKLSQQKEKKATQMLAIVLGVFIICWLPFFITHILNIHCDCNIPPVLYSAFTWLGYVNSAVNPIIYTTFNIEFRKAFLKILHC
#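 Potentiation of an EC20 dopamine calcium response measured kinetically over 180 s, after a preceding 180 s compound-only read flagging agonists. Cells: inducible Hek293 Trex D2 line, 4000/well, cultured overnight at 30 C before dye loading.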
# D2 ag-1 = agonists of human D2 dopamine receptor. P14416. 340,000 tested, 0.53% active. HEK293 T-REx D2 cells, calcium flux agonist mode. activation, % at 2 µM;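 active = activation over 3 SD above normal in the single-dose calcium agonist read, cut at about 30% in these data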; note: 0% is about no effect
#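 In this primary screen, compounds producing a positive calcium signal within 180 s of addition to tetracycline-induced, force-coupled HEK293 Trex D2 cells are flagged; cells are dye-loaded with a no-wash calcium kit beforehand.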
# D2 antagonist = antagonists of human D2 dopamine receptor | P14416 | HEK293 TREx D2 cells, calcium flux, dopamine EC80 | inhibition, % at 10 µM | 340,000 tested, 2% active; in the data active = inhibition above about 30%; inactive = below that, where a call was filed; note: 0% is about no effect
#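 Dopamine at EC80 is the agonist stimulus; test compounds precede it by 180 s. Calcium flux read kinetically in a force-coupled, inducible HEK293 T-REx D2 cell line.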
# D2 ag-2 = agonists of human D2 dopamine receptor (beta-arrestin); P14416; DiscoveRx PathHunter D2 beta-arrestin, luminescence, 90 min; 100% = 57 uM dopamine signal; activation, % (test concentration not listed); 360,000 tested, 0.084% active; in the data active = activation above about 40%; inconclusive = between about 15% and that limit
#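 Agonist mode: compounds alone added to overnight-plated D2 PathHunter cells for 90 min at 37 C, with 57 uM final dopamine (EC100) defining full response. Beta-arrestin recruitment detected by chemiluminescent reagent, read after 1 h at ambient temperature.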
# D2 PAM-2 = human D2 receptor positive allosteric modulation; P14416; 360,000 tested, 0.23% active; AID 624464; potentiation, % (test concentration not listed); DiscoveRx D2 beta-arrestin cells, luminescence, 90 min; 100% = 57 uM dopamine signal; in the data active = potentiation above about 50%; inconclusive = mostly about 30% to 49%
#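 PathHunter beta-arrestin assay in DiscoveRx D2 cells. Compounds were added with an EC20 of dopamine (50 nM final) for 90 min at 37 deg C. Luminescence was read 1 h after detection reagent, with 57 uM dopamine as the EC100 control.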
# * hit, by the source's call; ? = inconclusive; . = not tested or not shown; ! = repeats disagree.
SMILES,D2 PAM-1,D2 ag-1,D2 antagonist,D2 ag-2,D2 PAM-2
CCOC(=O)Cn1cnc2c(nnn2-c2ccc(F)cc2)c1=O,6.7,0.1,31.9*,-3.5,-0.9
COc1ccc(S(=O)(=O)Nc2ccc(Oc3ncccn3)c(Cl)c2)cc1,-8.7,1.1,-6.3,-1.8,3.8
O=C(NCCOCCn1c(=O)oc2ccccc21)Nc1ccc(F)cc1F,7.6,.,.,.,.
NC(=S)N=Nc1c(O)cc(O)c2[nH]c(=O)ccc12,.,.,.,?,65.6*
COc1cc2c(cc1OC)C(=O)C(c1ccc3c(c1)OCO3)CC2 (stereo unspecified),.,.,.,-3.4,-2.9
COc1cccc(NC(=O)C2CCN(S(=O)(=O)c3ccc4c(c3)CC(C)N4C(C)=O)CC2)c1 (stereo unspecified),-6.8,-1.1,17.2,-1.1,-26.4
Cc1ccc(NC(=O)CSc2nc(=O)n(CCCN3CCOCC3)c3c2CCCC3)cc1F,2.9,-2.5,31.1*,-2.4,-31.5
CN1CCc2c(c3ccccc3n2Cc2ccccc2)C1,-21.2,0.1,32.9*,-2.5,-27.8
CC(C)CNC(=O)NC(=O)COc1ncnc2sccc12,6.0,-0.2,37.2*,-1.7,0.8
Cc1cc(C)c(NC(=O)C(C)N2CCCCCC2)c(C)c1 (stereo unspecified),1.4,-0.2,-10.8,-2.5,-4.4
Cc1cccc(C)c1OCC(O)CN1CCc2ccccc2C1 (stereo unspecified),.,.,.,-6.0,-16.2
CCCc1cc(C(=O)Nc2cccc(Cl)c2)no1,-24.3,0.8,33.1*,-6.1,-15.7
Cc1n[nH]c(=O)c2c1nnn2Cc1ccccc1Cl,-6.7,-0.1,57.7*,-1.4,-7.6
CCC(C)c1ccccc1NC(=O)COC(=O)c1ccc2[nH]c3c(c2c1)CCCC3 (stereo unspecified),-17.1,-0.4,70.5*,5.0,14.2
COc1ccc(Cl)cc1NC(=O)Cn1cc(C(=O)c2ccncc2)c(=O)c2cc(C)ccc21,-26.9,1.0,.,.,.
O=C1c2cccnc2-c2ncccc21,.,.,.,-2.9,-1.1
C=CCn1c(SCc2cc(=O)n3cc(C)ccc3n2)nnc1-c1ccc(F)cc1,0.6,-0.5,9.6,3.5,0.7
O=C(O)c1ccc(/C=N/n2cc(-c3ccccc3)[nH]c2=S)cc1,-5.2,-1.0,-3.1,-5.8,-18.3
N/C(=N\OC(=O)c1ccc(Cl)cc1Cl)c1ccc(Cl)cc1,10.5,0.1,12.2,?,114.3*
C=CCc1ccc(OCCCCN2CC(C)CC(C)C2)c(OC)c1 (stereo unspecified),-16.1,-0.3,38.5*,-4.8,-5.6
COc1ccc(CCNC(=O)C2CCN(c3ncnc4c3nc3n4CCCCC3)CC2)c(OC)c1,7.5,-3.1,.,.,.
CC1CCN(CCOCCOc2ccc(Br)cc2Cl)CC1,.,.,.,-3.4,-38.1
CCOc1ccc(S(=O)(=O)N2CCN(S(=O)(=O)c3ccc(C(C)=O)cc3)CC2)cc1,7.6,-0.2,35.7*,-6.2,-1.9
COc1ccc(/C=N/NC(=O)C[n+]2ccccc2)c(OC)c1OC,-26.6,0.0,35.1*,-2.6,-26.6
Cc1ccc(-n2nc3cc(C)c(NC(=O)COc4ccccc4)cc3n2)cc1,2.1,-0.2,.,.,.
SMILES,D2 PAM-1,D2 ag-1,D2 antagonist,D2 ag-2,D2 PAM-2
OC(COc1ccc(F)cc1)CN1CCN(c2ccccc2F)CC1 (stereo unspecified),1.2,-1.0,86.9*,-6.6,-21.0
COc1ccc(OC)c(NC(=O)CCN2CCN(Cc3ccccc3)CC2)c1,-13.3,36.3*,23.0,2.7,-14.4
COc1ccc(OC)c(CCNC(=O)Cn2ccc3cc(S(=O)(=O)N4CCCC4)ccc32)c1,3.8,0.1,-2.6,0.4,-10.9
NC(=O)C(c1ccccc1)C1CCCCC1 (stereo unspecified),-5.2,0.0,52.4*,-4.6,-23.3
O=C(NC1CCCC1)C1CCC(CNS(=O)(=O)c2ccccc2)CC1 (stereo unspecified),-2.0,-0.5,-4.0,-3.5,-6.8
O=C(C[n+]1ccccc1)N/N=C/c1cccc(Cl)c1Cl,8.5,1.0,-10.9,-6.5,-7.3
COC(=O)c1c(NC(=O)COc2ccc(C)cc2Br)sc2c1CCCC2,7.0,1.1,.,.,.
CCn1ccnc1CN1CCCC(CO)(Cc2cccc(OC)c2)C1 (stereo unspecified),-3.9,-1.3,10.9,-4.7,-18.8
NC(=O)NC(=O)CN1C(=O)NC2(CCOc3ccccc32)C1=O (stereo unspecified),-5.0,-0.5,-11.4,3.0,3.0
Cc1cccc(N(CC(=O)NC2CCCC2)C(=O)CS(=O)CC(=O)Nc2ccc3c(c2)OCO3)c1 (stereo unspecified),-14.5,-0.1,31.7*,-3.0,-8.3
COc1ccc(C(=O)Nc2ccc(C(F)(F)F)n(C)c2=O)cc1,-6.0,0.1,9.3,0.7,-6.5
O=C(O)C1C2CCC(C2)C1C(=O)NCCc1ccccc1 (stereo unspecified),-13.5,35.7*,9.8,-1.0,-1.4
O=C(c1ccco1)N1CCN(CCOc2ccc(F)cc2)CC1,4.0,-2.2,-12.7,10.0,3.3
Cc1cc(C)n2nc(SCc3ncc(-c4ccccc4)o3)nc2n1,11.3,-0.5,-6.7,-6.4,-13.1
C=CCc1ccccc1OCC(O)CN1CCN(c2ccccc2)CC1 (stereo unspecified),-22.0,-3.8,.,.,.
Cc1ccc(C(c2cc(Cl)c3cccnc3c2O)N2CCN(C)CC2)cc1 (stereo unspecified),-2.2,0.5,38.6*,-19.0,-17.9
COc1ccc(Br)c(C(=O)OCC(=O)NC2CCCCCCC2)c1,.,.,.,-3.3,-3.7
O=C(C[n+]1ccccc1)N/N=C/c1cc(Br)cc(Br)c1O,-32.0,2.1,31.7*,-7.5,-30.7
CC(=O)OC[C@H]1O[C@H](CCO/N=C(\C)CCN2CCCc3nc(C)c(C)cc32)C=C[C@@H]1OC(C)=O,-23.7,65.0*,78.2*,.,.
COc1ccc(S(=O)(=O)Nc2ccc3c(c2)N(C(C)=O)CCC3)cc1OC,16.7,-0.3,33.8*,3.4,-2.2
CCC(=O)N1CCc2cc(S(=O)(=O)NCCC(=O)N3CCN(c4ccccn4)CC3)ccc21,39.0*,-0.8,14.6,1.0,3.3
COc1ccc(CN2CCN(Cc3ccc4ccccc4c3)CC2)cc1OC,-16.0,0.7,4.5,-5.2,-14.3
COc1ccc(OCCOCCN2CCN(C)CC2)cc1,-10.5,-0.3,-3.4,-2.1,-1.7
O=C(CSc1nnc2scc(-c3ccccc3)n12)c1ccc2c(c1)OCCO2,-7.8,-1.0,30.9*,0.1,2.9
CCCCn1cnc2c(=S)nc(N)[nH]c21,5.2,0.8,5.5,2.8,-5.5
O=c1oc(-c2ccccc2Cl)nc2ccsc12,13.2,1.4,30.5*,-10.0,-12.9
Cc1cc(C)c(C#N)c(SCc2ccccc2C)n1,10.9,-2.1,34.0*,-1.0,-7.2
Cc1ccc2nc(COc3cccc(NC(=O)COc4ccc(F)cc4)c3)cc(=O)n2c1,6.1,1.0,.,.,.
CCOC(=O)c1sc(NC(NC(=O)c2ccco2)(C(=O)OC)C(F)(F)F)nc1C (stereo unspecified),-0.4,0.2,33.8*,-2.3,-8.0
